The values that follow come from PubChem BioAssay.

Results filed as inconclusive are left out. Active and inactive are the calls of the source. Cut-off read from the data, not from the text of the source: active = fluorescence slope change above about 50%; inconclusive = mostly about 31% to 49%; inactive = weaker than that.

For the assay, the target named is ATP-dependent translocase ABCB1 (Homo sapiens) (UniProt P08183). In words: MDR1 (ABCB1) efflux transporter inhibition, cell-based (AID 377). The conditions noted are these: MDR1-expressing cells, fluorescent substrate accumulation slope; stronger effect = higher value; concentration not given here.
Chain of ATP-dependent translocase ABCB1 (Homo sapiens) (P08183 whole entry, looked up): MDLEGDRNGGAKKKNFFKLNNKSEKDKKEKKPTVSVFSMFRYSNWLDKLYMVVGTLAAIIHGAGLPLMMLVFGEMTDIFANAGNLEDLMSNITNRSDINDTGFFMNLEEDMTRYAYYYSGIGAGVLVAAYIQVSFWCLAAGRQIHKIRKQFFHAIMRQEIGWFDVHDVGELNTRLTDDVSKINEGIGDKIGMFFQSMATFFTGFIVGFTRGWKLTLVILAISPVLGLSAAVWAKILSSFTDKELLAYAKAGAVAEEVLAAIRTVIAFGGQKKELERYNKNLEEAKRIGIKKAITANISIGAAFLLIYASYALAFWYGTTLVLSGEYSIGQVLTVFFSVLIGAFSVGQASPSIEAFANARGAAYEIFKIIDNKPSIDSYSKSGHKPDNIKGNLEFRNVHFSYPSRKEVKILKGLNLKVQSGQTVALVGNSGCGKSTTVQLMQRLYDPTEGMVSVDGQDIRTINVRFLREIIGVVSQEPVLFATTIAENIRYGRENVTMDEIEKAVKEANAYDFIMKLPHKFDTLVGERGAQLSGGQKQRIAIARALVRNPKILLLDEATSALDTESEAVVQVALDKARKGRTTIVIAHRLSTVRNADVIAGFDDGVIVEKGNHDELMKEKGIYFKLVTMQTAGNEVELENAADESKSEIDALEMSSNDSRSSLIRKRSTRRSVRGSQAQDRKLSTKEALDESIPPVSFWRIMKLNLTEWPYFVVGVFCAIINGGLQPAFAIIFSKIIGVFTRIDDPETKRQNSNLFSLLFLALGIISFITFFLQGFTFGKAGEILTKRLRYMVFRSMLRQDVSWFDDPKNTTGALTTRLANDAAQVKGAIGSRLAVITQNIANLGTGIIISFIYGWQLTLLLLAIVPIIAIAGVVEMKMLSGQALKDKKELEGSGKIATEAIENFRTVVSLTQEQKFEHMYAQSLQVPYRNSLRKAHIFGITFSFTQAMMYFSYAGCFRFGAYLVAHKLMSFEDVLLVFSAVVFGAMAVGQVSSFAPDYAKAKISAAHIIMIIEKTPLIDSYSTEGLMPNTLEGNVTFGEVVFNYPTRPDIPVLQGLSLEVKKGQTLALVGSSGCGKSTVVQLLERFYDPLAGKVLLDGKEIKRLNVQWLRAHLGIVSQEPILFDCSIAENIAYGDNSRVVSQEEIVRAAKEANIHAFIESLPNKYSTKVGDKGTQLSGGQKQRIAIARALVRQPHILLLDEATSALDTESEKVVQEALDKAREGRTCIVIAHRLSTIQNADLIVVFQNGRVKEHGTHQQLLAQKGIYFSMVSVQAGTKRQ
Regarding `CN1CCN(C2=Nc3ccccc3Oc3ccc(Cl)cc32)CC1`, the fluorescence slope change is 163% (active).

Take `C[C@@H]1C[C@H]2[C@@H]3C[C@H](F)C4=CC(=O)C=C[C@]4(C)[C@@]3(F)[C@@H](O)C[C@]2(C)[C@@]1(O)C(=O)CO`: the fluorescence slope change is 57.3% (active).

For `Nc1ncnc2c1ncn2[C@@H]1O[C@H](COP(=O)(O)O)[C@@H](O)[C@H]1O`, the fluorescence slope change was 73% (active).

Regarding `CC(=O)[C@@]1(O)CC[C@H]2[C@@H]3C[C@H](C)C4=CC(=O)C=C[C@]4(C)[C@@]3(F)[C@@H](O)C[C@@]21C`, the fluorescence slope change was 10.7% (inactive).

Consider `COC(=O)[C@@H]1[C@H]2C[C@H]3c4[nH]c5ccccc5c4CCN3C[C@@H]2CC[C@@H]1O`, for which the fluorescence slope change is 52.6% (active).

In the case of `CC(=O)OCC(=O)[C@@]1(O)[C@H](C)C[C@H]2[C@@H]3CCC4=CC(=O)C=C[C@]4(C)[C@@]3(F)[C@@H](O)C[C@@]21C`, the fluorescence slope change is 109% (active).

Consider `CC(C)NCC(O)COc1ccc(CCOCC2CC2)cc1` (stereo not drawn), for which the fluorescence slope change was 1% (inactive).

With `CC1CC(OC(=O)C(O)c2ccccc2)CC(C)(C)N1C` (stereo not drawn), the fluorescence slope change is 23.1% (inactive).

As for `CC1(C)O[C@@H]2C[C@H]3[C@@H]4CCC5=CC(=O)CC[C@]5(C)[C@@]4(F)[C@@H](O)C[C@]3(C)[C@]2(C(=O)CCl)O1`, the fluorescence slope change was 26.3% (inactive).

`CN1CCCCC1CCN1c2ccccc2Sc2ccc(S(C)=O)cc21` (stereo not drawn): the fluorescence slope change is 54.4% (active).

On to `Nc1ccc(S(=O)(=O)Nc2ccc(Cl)nn2)cc1`, for which the fluorescence slope change was -13.4% (inactive).

`NC(N)=N/N=C/c1c(Cl)cccc1Cl`: the fluorescence slope change was 70.4% (active).

Consider `CCN(CCCc1ccccc1)CCCc1ccccc1`, for which the fluorescence slope change is 72.6% (active).
